VACV Venus inh = inhibitors of vaccinia virus (Venus reporter). Vaccinia virus Venus reporter expression, fluorescence. Potency, µM (top dose mostly 36.5 µM), inactives show at the highest dose activity change, negative = inhibition, actives largely listed as inhibitors. 0.46% of 330,000 active; calls by dose curve; tested in A549 cells; also: nearly all actives have a fitted effect of over 30% in size
Vaccinia mCherry = inhibitors of vaccinia virus infection (mCherry reporter signal) | Potency, µM (top dose mostly 36.5 µM), for the others: top-dose activity change, negative = inhibition, actives largely listed as inhibitors | 0.63% of 310,000 active | AID 720579 | Vaccinia virus mCherry reporter infection, fluorescence; calls by dose curve; tested in A549 cells; also: nearly all actives have a fitted effect of over 35% in size
AMA1 RON2 block = inhibitors of Plasmodium falciparum AMA1-RON2 interaction; AID 720542; 0.2% of 360,000 active; AlphaScreen AMA1-biotinylated RON2 peptide binding; Potency, µM (doses to about 58.2 µM), for inactives: at the highest dose activity change, negative = inhibition, usual class: inhibitors;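 also: 0% = vehicle wells and -100% = peptide control; nearly all actives have a fitted effect of over 45% in size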
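AMA1 (3D7) with his tag at 25 nM final met compounds first, then biotinylated RON2 peptide at 25 nM; detection used donor plus acceptor beads, 10 µg/mL apiece, read by AlphaScreen after 30 min at room temperature.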
Pf growth 48h = P. falciparum growth inhibition at 48 hours (one generation). P. falciparum luciferase growth in erythrocytes, 48 h. Potency, µM (doses to about 28.7 µM), without a hit: top-dose activity change, negative = inhibition, most hits filed as inhibitors. 5.9% of 310,000 active
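Luminescence readout; reporter = integrated firefly luciferase in P. falciparum. RBC culture at 2% hematocrit, 0.1% parasitemia final, 37 C/5% CO2; decreased signal taken as growth inhibition.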
Pf growth 96h = P. falciparum growth inhibition at 96 hour, primary screen for plastid delayed-death inhibitors; P. falciparum luciferase reporter growth, 96 h; Potency, µM (doses to about 28.7 µM), without a hit: top-dose activity change, negative = inhibition, most hits filed as inhibitors; 6.9% of 320,000 active; AID 504834
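Two parasite generations (96 h, 37 C, 5% CO2) of compound exposure in infected erythrocytes (0.05% parasitemia, 2% hematocrit). Luciferase-reporter P. falciparum; decreased luminescence indicates inhibited growth, aimed at apicoplast-acting delayed death.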
Active calls of the source: *; [ ] = another dose, or the depositor's remark. This is a sample that favours compounds with a hit; in the whole collection about 8.7% have one here. Unless noted, calls follow the shape of the dose curve; as a rule, active = well fitted curve in the direction sought with a large enough effect; inconclusive = small, poorly fitted or top-dose-only effect, or another doubt; inactive = no such curve, though single readings can be large; an effect the other way counts as inactive or inconclusive. Unless noted, % is scaled to controls: 0 for no effect and ±100 for the full control effect; potency is read from the fitted curve at half-maximal effect.

Screening CCOc1ccccc1CNc1nc2nc(C)c(CC(=O)OC)c(=O)n2[nH]1 returned VACV Venus inh -14.4% and Vaccinia mCherry -19.3%.
COc1ccc(S(=O)(=O)N(CC(=O)Nc2cccnc2)c2ccc(Cl)cc2)cc1 was read as VACV Venus inh -9.4% and Vaccinia mCherry -10.3%.
Screening CCN1C(=O)C(CC(=O)Nc2ccc(OC)cc2)N(CCc2ccccc2)C1=S (centres undefined) returned VACV Venus inh -12.9%, Vaccinia mCherry -7.8%, AMA1 RON2 block -12.1%, Pf growth 48h inconclusive and Pf growth 96h inconclusive.
Cc1cc2c(cc1NS(=O)(=O)c1cccc(C#N)c1)n(C)c(=O)c(=O)n2C was read as VACV Venus inh -0.1% and Vaccinia mCherry -2.3%.
Cc1ccccc1C(=O)NNc1ccc(-c2csnn2)cc1 was read as VACV Venus inh -7.9%, Vaccinia mCherry -6.0%, AMA1 RON2 block -28.3%, Pf growth 48h 1.85µM* and Pf growth 96h 13.2%.
C/C(=C\c1ccccc1)CN1CCN(Cc2ccc(C)o2)C(CCO)C1 (centres undefined) was read as VACV Venus inh -7.5%, Vaccinia mCherry -12.4%, AMA1 RON2 block 11.5%, Pf growth 48h inconclusive and Pf growth 96h 2.08µM*.
`COCCNC(=O)Cn1cc(/C=C(\C#N)C(=O)NC2CCCC2)c2ccccc21` gave AMA1 RON2 block inconclusive, Pf growth 48h 4.4% and Pf growth 96h 10.4µM*.
`CCCOc1cc(CN2CCCCC2)cc(C(C)=O)c1` gave VACV Venus inh -20.9%, AMA1 RON2 block 2.1%, Pf growth 48h 8.1% and Pf growth 96h 9.28µM*.
For CCCCN(C(=O)CCSc1ccc(F)cc1)c1c(N)n(Cc2ccccc2)c(=O)[nH]c1=O the results were VACV Venus inh -13.4%, Vaccinia mCherry -18.5%, AMA1 RON2 block -2.7%, Pf growth 48h 11.7µM* and Pf growth 96h 11.7µM*.
`COc1ccccc1C(=O)NCCCCNC(=O)c1ccccc1OC` gave VACV Venus inh -0.3%, Vaccinia mCherry -13.6% and AMA1 RON2 block -12.3%.
COc1cc2c(cc1N/C=C(\C#N)c1nc(-c3ccc(F)cc3)cs1)oc1ccccc12 was read as VACV Venus inh 5.4%, Vaccinia mCherry inactive, AMA1 RON2 block -1.6%, Pf growth 48h 9.28µM* and Pf growth 96h inconclusive.
CC(NC(=O)c1cc2c(=O)n3ccccc3nc2n(CC2CCCO2)c1=N)c1ccccc1 (centres undefined) was read as VACV Venus inh 10.0%, Vaccinia mCherry 0.9%, AMA1 RON2 block -7.4%, Pf growth 48h 13.1µM* and Pf growth 96h 19.3%.
For CCCCCOP(=O)(OCCCCC)C1(NS(=O)(=O)c2ccccc2)C=CC(=O)c2ccccc21 (centres undefined) the results were VACV Venus inh inconclusive, AMA1 RON2 block inconclusive, Pf growth 48h 9.28µM* and Pf growth 96h 7.38µM*.
`Cc1nc2ccc(NC(=O)c3ccccc3)cc2s1` gave AMA1 RON2 block 9.5%, Pf growth 48h 19.9% and Pf growth 96h 0.0%.
`COc1cccc(CN2CCC(n3cc(C(=O)N4CCCCC4)nn3)CC2)c1OC` gave VACV Venus inh -15.2% and Vaccinia mCherry -3.0%.
For COc1cc(C(CCN2CCCC2)c2c(OC)cc(OC)c3c(C)cc(=O)oc23)cc(OC)c1OC (centres undefined) the results were VACV Venus inh -21.2%, Vaccinia mCherry 14.7%, AMA1 RON2 block -3.6%, Pf growth 48h 7.38µM* and Pf growth 96h 9.28µM*.
For Cc1csc(NC(=O)CN2C(=O)c3ccccc3S2(=O)=O)n1 the results were AMA1 RON2 block 72.6%, Pf growth 48h 16.1% and Pf growth 96h 13.1µM*.
For CC(C)(C)NC(=O)C[C@H]1C[C@H](C(=O)N2CCOCC2)[C@@]2(CCC3CCCC3)c3[nH]c4cc(-c5ccco5)ccc4c3CCN2C1=O the results were VACV Venus inh 10µM*, Vaccinia mCherry inconclusive and AMA1 RON2 block -17.2%.
Cc1cccc2cc(CN(Cc3ccco3)C(=O)c3cccs3)c(=O)[nH]c12 was read as VACV Venus inh -0.5%, AMA1 RON2 block -6.3%, Pf growth 48h 10.4µM* and Pf growth 96h 9.28µM*.
CN(C)c1ccc(/C=C/c2ccnc3ccccc23)cc1Br was read as VACV Venus inh -18.2% and Vaccinia mCherry -9.5%.
Screening O=[N+]([O-])c1ccc(/C=N/Nc2nc(NCc3ccccc3)nc(N3CCOCC3)n2)cc1 returned AMA1 RON2 block 15.5%, Pf growth 48h 13.1µM* and Pf growth 96h 16.4%.
For CN(CC(=O)Nc1c(Cl)cccc1Cl)C(=O)c1ccccc1Cc1ccccc1 the results were VACV Venus inh -25.1%, Vaccinia mCherry -9.1%, AMA1 RON2 block 5.6%, Pf growth 48h 13.1µM* and Pf growth 96h inconclusive.
`CCOCCc1nnc(NC(=O)C(=O)c2cc(C)n(-c3cccc(Cl)c3)c2C)s1` gave VACV Venus inh -4.5% and Vaccinia mCherry -7.2%.
COCc1ccc(O)c2ncccc12 was read as VACV Venus inh inconclusive, AMA1 RON2 block 25.1µM* and Pf growth 96h inconclusive.
Cc1ccc(CN2c3ccccc3-c3nc(SCC(=O)Nc4c(C)cc(C)cc4C)ncc3S2(=O)=O)cc1 was read as VACV Venus inh -15.7% and Vaccinia mCherry -20.9%.
Cc1cc(C)c(NC(=O)C2CCN(C(=O)N3CCOc4ccccc43)CC2)c(C)c1 was read as VACV Venus inh -12.2% and Vaccinia mCherry -15.0%.
Screening C=CC[C@@H]1C=C[C@H](O/N=C/[C@@H](NS(=O)(=O)c2ccc(C)cc2)[C@H](C)/C=C/CC(=O)OC)[C@@H](CO)O1 returned Pf growth 48h 9.9% and Pf growth 96h -27.1%.
For CC(=O)Nc1ccc(Nc2cc(C)c3ccccc3n2)cc1 the results were AMA1 RON2 block 5.4%, Pf growth 48h -8.2% and Pf growth 96h inconclusive.
`CCOc1ccc2[nH]c3c(N4CCN(C(=O)c5ccco5)CC4)ncnc3c2c1` gave VACV Venus inh -24.1%, Vaccinia mCherry 12.6µM*, AMA1 RON2 block -3.7%, Pf growth 48h inconclusive and Pf growth 96h 11.7µM*.
O=S(=O)(c1ccc(Cl)cc1Cl)n1ccnc1 was read as VACV Venus inh -4.5% and Vaccinia mCherry -10.4%.
Screening CCCCN(Cc1ccco1)C(=O)c1cc2c(=O)[nH]c3ccc(C)cc3c2s1 returned VACV Venus inh inconclusive, Vaccinia mCherry inconclusive, AMA1 RON2 block 12.2% and Pf growth 96h 4.0%.
CCc1nn(CC(=O)NCc2cccc(OC)c2)c(=O)c2cc3cc(F)ccc3n12 was read as VACV Venus inh -6.2% and Vaccinia mCherry 3.0%.
For CC(=O)N1CCc2cc(S(=O)(=O)NC(CC(C)C)C(=O)N3CCc4ccccc4C3)ccc21 (centres undefined) the results were AMA1 RON2 block 17.7%, Pf growth 48h inconclusive and Pf growth 96h 66.2%.
O=C(CNCc1cccs1)NC12CC3CC(CC(C3)C1)C2 was read as VACV Venus inh -5.0%, Vaccinia mCherry -14.6%, AMA1 RON2 block 5.8%, Pf growth 48h 9.7% and Pf growth 96h 5.86µM*.
Cc1ccc(S(=O)(=O)N(C)Cc2cc3ccccc3[nH]c2=O)cc1 was read as AMA1 RON2 block 36.8%, Pf growth 48h inconclusive and Pf growth 96h 9.28µM*.

Screening data (PubChem BioAssay)
